The values below come from PubChem BioAssay.

Activity calls are given as the source filed them.

A short description of one assay: PSAC antagonists in infected red cells, primary screen, cell-based, P. falciparum Indochina, OD700, 18 h (AID 1157). As to conditions: P. falciparum Indochina infected erythrocytes, osmotic lysis OD700, 18 h; higher = more signal, called active from +8 up or from −8 down.
Regarding `O=C1O[C@@H](c2ccccc2)[C@@H](c2ccccc2)N2[C@@H](c3ccc(OCCO)cc3)[C@]3(C(=O)Nc4ccc(C#CCCO)cc43)[C@@H](C(=O)NC[C@H](O)c3ccccc3)[C@H]12`, the z-score is 0.688 (inactive). On the same count and under the same terms, for `CC(c1ccccc1)C(O)C1C=CC2C(=O)N(c3ccccc3)C(=O)C2N1Nc1ccccc1` (stereo not drawn) the value was -1.35 (inactive).

Turning to `CC1CC/C=C\[C@H]2OC34C=CCN(Cc5ccccc5)C(=O)[C@H]3N(C(C)CO)C(=O)[C@@H]4C2C(=O)O1` (stereo partly drawn), the z-score was 0.425 (inactive).

Another assay in a line: modulators of S6 phosphorylation in cells, primary screen, cell-based, A549, cytoblot, luminescence, serum-stimulated (AID 1158).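 Note: serum-stimulated A549 lung adenocarcinoma cells; signal is phosphorylated S6 detected by cytoblot immunostaining with HRP secondary.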 As to conditions: A549 phospho-S6 cytoblot, 5 h, higher = more signal.
Turning to `COc1ccc([Si](C)(C)[C@@H]2[C@@H](CCO)O[C@]3(C(=O)N(Cc4cccc(N5CCOC5=O)c4)c4ccccc43)[C@H]2C)cc1`, the z-score was determined as 0.715. On to `CCOC(=O)C1=CC[C@H]2C(=O)N(c3ccccc3)C(=O)[C@@H]12`, for which the z-score is -0.743.

`CCOC(=O)C[C@H]1[C@H](OC(=O)c2ccc(C(=O)c3ccccc3)cc2)[C@@H](NC(=O)Cc2ccc(OC)cc2)c2cc(OCCCO)ccc2N1C(=O)c1ccc2ccccc2n1` came in with a z-score of -0.0822. The same measure, in the same setting: for `COC(=O)[C@@]1(Cc2ccc(F)cc2)[C@H]2c3cc(C(=O)N(C)C)n(Cc4cc(C)n(C)n4)c3C[C@H]2CN1C(=O)c1ccccc1` the value was -0.438. On the same count and under the same terms, for `CCCC[C@@H]1C[C@H]1[C@@H](NC(=O)c1cccnc1)c1ccc(Cl)cc1` the value was 0.348; for `[N-]=[N+]=Nc1ccccc1C[C@@]1(C(=O)N2CCCCC2)N=C(c2ccc(OCCCO)cc2)O[C@@H]1c1ccccc1N=[N+]=[N-]`, 0.0562.

Take `C=CCC(OC(C)=O)[C@@H]1[C@@H](N(Cc2ccc(-c3cccc(C(F)(F)F)c3)o2)C(=O)c2cccc3ccccc23)c2cc(OCCCO)ccc2N1C(=O)Cc1ccc2ccccc2c1` (stereo partly drawn): the z-score was 0.359. On the same count and under the same terms, for `CCCCN1CC=CC23O[C@@H]4C=CCOC(=O)[C@@H]4[C@H]2C(=O)N(CCCCCCO)[C@@H]3C1=O` (stereo partly drawn) the value was 0.133. The same measure, in the same setting: the result for `O=C1C2C=CC(C(O)C=Cc3ccc([N+](=O)[O-])cc3)N(n3cnnc3)C2C(=O)N1Cc1ccccc1` (stereo not drawn) reads -0.584.

Compound `O=C1[C@H]2C=C(Br)[C@H](C[C@@H]2OCCCCCCO)[C@@]12CO2` showed a z-score of -0.276. On the same count and under the same terms, the result for `CCCCCCCCCCC(O)C1C=CC2C(=O)NC(=O)C2N1Nc1ccc(Cl)cc1Cl` (stereo not drawn) reads -0.428; that for `C=CC1c2cc(O)c(OC)cc2CCN1Cc1cccc(OC(F)(F)F)c1` (stereo not drawn), -0.318; that for `CC(C)[Si](C#C[Si](C(C)C)(C(C)C)C(C)C)(O[C@H](C)c1cn(Cc2ccccc2)nn1)C(C)C`, -0.217. Still for that read-out and setting: for `O=C1O[C@H](c2ccccc2)[C@H](c2ccccc2)N2[C@H]1[C@@H](C(=O)NC[C@H](O)c1ccccc1)[C@]1(C(=O)Nc3ccc(C#CC4=CCCCC4)cc31)[C@H]2c1ccccc1OCCO` the value was 0.233; for `COc1ccc(-c2cc3c(c(Cc4ccccc4)n2)[Si](C(C)C)(C(C)C)OC3)cn1`, 0.0758; for `C=CCC(OC(C)=O)[C@@H]1[C@@H](N(Cc2ccc(-c3cccc(C(F)(F)F)c3)o2)C(=O)Cc2ccc(OC)cc2)c2cc(OCCCO)ccc2N1C(=O)c1ccc2ccccc2c1` (stereo partly drawn), 0.388.

`CCC(CC)C(O)C1C=CC2C(=O)N(c3ccccc3)C(=O)C2N1Nc1ccccc1` (stereo not drawn) registered a z-score of -0.709. On the same count and under the same terms, the result for `CN1C(=O)C2C=CC(C(O)c3c(F)cccc3Cl)N(NC(=O)OC(C)(C)C)C2C1=O` (stereo not drawn) reads -1.11; that for `C=C[C@H](C)[C@@H](OC(=O)Nc1ccc(SC)cc1)c1ccc(O)c2ccccc12`, 1.23; that for `COc1ccccc1CN1C(=O)c2ccccc2[C@@H](C(=O)NCc2ccccc2)[C@@H]1c1ccc(CO)cc1`, 0.161. In the case of `O=C1OCC=C[C@H]2OC34C=CCN(Cn5nnc6ccccc65)C(=O)[C@H]3N(CCCCCO)C(=O)[C@@H]4[C@@H]12` (stereo partly drawn), the z-score was -0.433. On the same count and under the same terms, for `Cc1ccc(S[C@]2(C(=O)NCC(C)C)CC(=O)N(Cc3cc(C(F)(F)F)cc(C(F)(F)F)c3)[C@@H]2c2ccc(CO)cc2)cc1` the value was -0.0958.

The compound `CS(=O)(=O)CCOC(=O)C1=CC(CCCO)=CC(C2CC2)N(Cc2cc3c(cc2Br)OCO3)C=C1C(=O)OCCS(C)(=O)=O` (stereo not drawn) gave a z-score of 0.404. On the same count and under the same terms, for `C=CCOC(=O)[C@H]1[C@@H]2C(=O)O[C@@H](c3ccccc3)[C@@H](c3ccccc3)N2[C@@H](c2ccc(OCCOC(=O)[C@H]3C[C@H]4C(=O)N[C@@H](CCCCN(C)C)C(=O)N4[C@H]3c3cccc(OCCO)c3)cc2)[C@]12C(=O)Nc1ccc(I)cc12` the value was -0.529; for `COc1ccc([Si](C)(C)[C@H]2[C@H](CC(=O)N3CCC[C@H]3CO)O[C@@]3(C(=O)N(Cc4cccc(N5CCOC5=O)c4)c4ccccc43)[C@@H]2C)cc1`, 0.305.
